# Values joined by “and” are separate entries in the source; they are usually repeats but may differ in a detail not shown here. Identical values can stand only once. Records with an inconclusive call do not appear. More than one record can exist for a structure, and the calls need not agree. Active and inactive are the calls of the source.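 The calls were made as follows, unless noted: active = compounds whose cell count with miR-34 switched on is under 0.7 times the count with it off; inactive = the rest.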
# Legend:
# [1] = P. berghei load reduction in hepatocytes – cell-based, HepG2, luciferase luminescence, HepG2 viability, primary screen (AID 624349; in the data active = parasite load remaining mostly below about 12%, no sharp cut-off; inactive = mostly above about 10%;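 also: 100% = mean of DMSO negative control wells on the same plate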); settings: P. berghei liver stage in HepG2, luciferase luminescence, concentration not given here; parasite load remaining: stronger effect = lower value; viability: measured here: HepG2 viability without parasites
# [2] = Wnt pathway potentiators raising nuclear beta-catenin – imaging, WNT3A-conditioned medium, mouse C2C12, NPC library, primary screen (AID 1117326; in the data active = nuclear beta-catenin stimulation mostly above about 4.2%, no sharp cut-off; inactive = mostly below about 10%; also: reference of the scale not given here); settings: stronger effect = higher value
# [3] = stimulators of insulin release from INS-1E, primary screen, cell-based, 5 mM glucose, NPC library (AID 1117329;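 active = compound raises insulin release from rat beta cells at 5 mM glucose, no numeric limit stated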; also: reference of the scale not given here); settings: rat INS-1E insulin secretion, at 10 µM, stronger effect = higher value
# [4] = growth inhibition of GSK3B-pretreated HCT116 cells – cell-based, CellTiter-Glo, 0.2 to 20 µM (AID 1117336;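 active = compounds lowering colon cancer cell viability after pretreatment blocking the GSK3B kinase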); settings: HCT116 viability after GSK3B inhibitor, at 20 µM, stronger effect = higher value
# [5] = inhibition of endothelial tube formation, primary screen, imaging, VEGF stimulated, CD31 staining, tube area, NPC library (AID 1117340;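 active = compound that reduces growth-factor-driven endothelial tube area in a mixed cell culture, no cutoff stated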); settings: VEGF-stimulated ADSC/ECFC co-culture, at 10 µM, stronger effect = higher value
# [6] = GLP1 release stimulators, primary, NCI-H716, NPC library (AID 1117341;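 active = compound raises GLP1 secretion from the human gut endocrine cells, with no numeric limit stated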; also: reference of the scale not given here); settings: NCI-H716 cells, at 10 µM, stronger effect = higher value
# [7] = HCT116 colon cancer cell growth inhibition, primary screen, CellTiter-Glo luminescence, NPC library (AID 1117342;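 active = compounds that lower survival of HCT116 colon cancer cells in the luminescence readout, no numeric limit stated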); settings: at 20 µM (top of the series)
# [8] = reduced SW480 viability measured with CellTiter-Glo, NPC library, primary (AID 1117343;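 active = compounds that lower viability of the colon cancer cells in the luminescence readout, with no numeric limit stated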); settings: CellTiter-Glo luminescence; at 20 µM (top of the series) unless noted
# [9] = NPC library primary testing for decreased DLD-1 cell viability via CellTiter-Glo (AID 1117346;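 active = compounds that lower survival of DLD-1 colon cancer cells in the luminescence readout, no cutoff given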); settings: DLD-1 viability, CellTiter-Glo luminescence; at 20 µM (top of the series)
# [10] = system: Aerobactin synthetase IucA (Klebsiella pneumoniae); experiment: inhibition of K. pneumoniae IucA enzyme – biochemical, Tocris library, absorbance (AID 1345561; call rule not given here;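 also: 100% = enzyme without compound and 0% = no enzyme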); settings: purified IucA enzyme assay, absorbance (OD) read-out; stronger effect = lower value;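 tested at 8 µM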
# [11] = viability loss with induced miR-34 in A549 – imaging, A549 dox-inducible miR-34, nuclei and caspase counts, primary screen (AID 1347080); settings: A549 miR-34 inducible, Hoechst nuclei count, 48 h
# [12] = MELAS cybrid and Rieske KO viability enhancers – cell-based, MELAS cybrids, Rieske KO mouse fibroblasts, CellTiter-Glo, primary screen (AID 1508586;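 active = mean z-score across replicates of 1.96 or higher in either the MELAS or the Rieske mutant cell line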;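 also: z relative to plate mean and SD of compound and empty wells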); settings: low glucose
# [13] = galactose survival enhancers in mitochondrial complex I cybrids – cell-based, galactose medium, ATP luminescence, primary screen (AID 1645843;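 active = z-score of at least 1.8 in each of two replicates, scored against plate mean and spread of sample wells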;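 also: positive z means more ATP and so rescue of galactose-driven cybrid death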); settings: complex I mutant cybrid cells, 72 h, stronger effect = higher value
# [14] = molecular target: NAD(+) hydrolase SARM1 (Homo sapiens) (UniProt Q6SZW1); experiment: blocking NAD cleavage by SARM1 SAM-TIR – cell lysate, NAD-Glo luminescence (AID 1508614;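 active = compound whose remaining NAD level is above about 45 nM, limit read from the data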;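 also: higher remaining NAD means stronger inhibition of SARM1 NADase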); settings: SAM-TIR HEK293T lysate NADase, at 1 µM, stronger effect = higher value
# [15] = viability loss in pontine glioma line – cell-based, SU-DIPG-XIII, MIPE4.0, CellTiter-Glo, qHTS, dose response (AID 1347061; cut-off not given, nearly all actives have AC50 up to about 37 µM;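 also: cells exposed to compound for 48 hours before readout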); settings: CellTiter-Glo ATP luminescence
# [16] = growth inhibition of DIPG cells – cell-based, MIPE5.0 library, qHTS (AID 1347068; cut-off not given, nearly all actives have IC50 up to about 30 µM); settings: SU-DIPG-XXV viability
# [17] = stronger effect = lower value, cell number ratio, induced over uninduced
# [18] = measured here: relative caspase fold change +Dox/-Dox
# [19] = measured here: total cells with miR-34 induction, stronger effect = lower value
# [20] = measured here: total cells without miR-34 induction
# [21] = MELAS cybrid survival, CellTiter-Glo 48 h, stronger effect = higher value
# [22] = Rieske KO mouse fibroblast survival, CellTiter-Glo 72 h
# NAD(+) hydrolase SARM1 (Homo sapiens), sequence (Q6SZW1 whole entry, looked up): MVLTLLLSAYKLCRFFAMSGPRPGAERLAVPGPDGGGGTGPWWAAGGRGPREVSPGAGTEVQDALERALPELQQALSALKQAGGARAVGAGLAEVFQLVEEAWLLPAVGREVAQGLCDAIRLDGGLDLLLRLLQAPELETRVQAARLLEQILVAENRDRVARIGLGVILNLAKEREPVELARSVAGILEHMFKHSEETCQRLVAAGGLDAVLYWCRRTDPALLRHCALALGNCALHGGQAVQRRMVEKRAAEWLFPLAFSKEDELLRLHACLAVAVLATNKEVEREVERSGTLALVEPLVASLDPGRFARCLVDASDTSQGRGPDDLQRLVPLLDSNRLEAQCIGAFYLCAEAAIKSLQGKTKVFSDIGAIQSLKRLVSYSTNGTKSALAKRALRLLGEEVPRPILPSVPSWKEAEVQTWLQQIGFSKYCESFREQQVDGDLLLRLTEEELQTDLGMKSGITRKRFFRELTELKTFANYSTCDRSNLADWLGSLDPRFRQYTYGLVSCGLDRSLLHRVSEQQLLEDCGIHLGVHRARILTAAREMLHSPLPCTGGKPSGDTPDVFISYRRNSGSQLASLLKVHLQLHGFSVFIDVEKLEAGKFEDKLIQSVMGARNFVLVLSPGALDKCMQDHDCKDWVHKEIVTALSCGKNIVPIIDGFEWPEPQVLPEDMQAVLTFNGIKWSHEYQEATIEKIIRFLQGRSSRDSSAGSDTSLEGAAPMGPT
structure (smiles),measurement,setting,value
CCOC(=O)c1cnc2c(cnn2CC)c1NN=C(C)C,parasite load remaining,[1],33.1% (inactive)
same,viability,[1],68.5%
same,nuclear beta-catenin stimulation,[2]; at 10 µM,-1.1% (inactive)
same,nuclear beta-catenin stimulation,"[2]; stimulation, at 2 µM",1.4%
same,insulin secretion stimulation,[3],5.8% (inactive)
same,viability decrease,[4],-110% (inactive)
same,tube area decrease,[5],-6% (inactive)
same,GLP1 secretion stimulation,[6],0.7% (inactive)
same,inhibition of viability,[7],29.6% (inactive)
same,viability decrease (inhibition),[8],21.1% (inactive)
same,viability decrease (inhibition),[9],27.5% (inactive)
same,remaining activity,[10],115% (inactive)
same,fold change,[11]; [17],1 (inactive) and 0.89 (inactive) and 0.857 (inactive)
same,fold change,[11]; [18],1.06 and 0.8 and 1.84
same,cell count,[11]; [19],7810 and 7710 and 8880
same,cell count,[11]; [20],7780 and 8670 and 10400
same,z-score,[12]; [21],1.91
same,z-score,[12]; [22],2.39
same,z-score,[13],1.13 (inactive) and 2.63 (active) and 1.51 (inactive)
COc1ccc2c(c1OC)C(=O)O[C@@H]2[C@H]1c2c(cc3c(c2OC)OCO3)CCN1C,parasite load remaining,[1],89.7% (inactive) and 72.1% (inactive)
same,viability,[1],104% and 75.4%
same,nuclear beta-catenin stimulation,[2]; at 10 µM,3.5% (inactive)
same,nuclear beta-catenin stimulation,"[2]; stimulation, at 2 µM",0.1%
same,insulin secretion stimulation,[3],2% (inactive)
same,viability decrease,[4],55.6% (active)
same,tube area decrease,[5],4.1% (inactive)
same,GLP1 secretion stimulation,[6],-1.8% (inactive)
same,inhibition of viability,[7],46.2% (inactive)
same,viability decrease (inhibition),[8],90.4% (active)
same,viability decrease (inhibition),[9],2.7% (inactive)
same,remaining activity,[10],111% (inactive)
same,fold change,[11]; [17],0.961 (inactive) and 0.857 (inactive) and 1.04 (inactive)
same,fold change,[11]; [18],0.539 and 1.29 and 0.971
same,cell count,[11]; [19],6010 and 7290 and 6960
same,cell count,[11]; [20],6250 and 8520 and 6720
same,remaining NAD,[14],10 nM (inactive)
same,z-score,[13],0.555 (inactive) and 0.075 (inactive)
COCC(=O)O[C@]1(CCN(C)CCCc2nc3ccccc3[nH]2)CCc2cc(F)ccc2[C@@H]1C(C)C,nuclear beta-catenin stimulation,[2]; at 10 µM,14.4% (inactive)
same,nuclear beta-catenin stimulation,"[2]; stimulation, at 2 µM",-2.2%
same,insulin secretion stimulation,[3],3.5% (inactive)
same,viability decrease,[4],107% (active)
same,tube area decrease,[5],67.6% (active)
same,GLP1 secretion stimulation,[6],20.1% (active)
same,inhibition of viability,[7],110% (active)
same,viability decrease (inhibition),[8],130% (active)
same,viability decrease (inhibition),[9],101% (active)
same,remaining activity,[10],86.1% (inactive)
same,fold change,[11]; [17],0.582 (active) and 1.03 (inactive)
same,fold change,[11]; [18],0.681 and 1.08
same,cell count,[11]; [19],108 and 550
same,cell count,[11]; [20],186 and 534
same,z-score,[13],-1.29 (inactive) and -0.675 (inactive)
c1cc(CN2CCCCC2)cc(OCCCNc2nc3ccccc3s2)c1,nuclear beta-catenin stimulation,[2]; at 10 µM,3.6% (inactive)
same,nuclear beta-catenin stimulation,"[2]; stimulation, at 2 µM",0.7%
same,insulin secretion stimulation,[3],32.8% (active)
same,viability decrease,[4],29.5% (inactive)
same,tube area decrease,[5],22.6% (inactive)
same,GLP1 secretion stimulation,[6],0.5% (inactive)
same,inhibition of viability,[7],53.3% (active)
same,viability decrease (inhibition),[8],-462% (inactive)
same,viability decrease (inhibition),[9],58.6% (active)
same,remaining activity,[10],120% (inactive)
same,fold change,[11]; [17],1.11 (inactive) and 0.901 (inactive)
same,fold change,[11]; [18],0.913 and 0.9
same,cell count,[11]; [19],7430 and 7110
same,cell count,[11]; [20],6660 and 7890
same,z-score,[13],-1.34 (inactive) and -0.8 (inactive)
CC(C)C(=O)c1c(C(C)C)nn2ccccc12,parasite load remaining,[1],83.4% (inactive)
same,viability,[1],97%
same,nuclear beta-catenin stimulation,[2]; at 10 µM,-0.8% (inactive)
same,nuclear beta-catenin stimulation,"[2]; stimulation, at 2 µM",0.4%
same,insulin secretion stimulation,[3],24.5% (active)
same,viability decrease,[4],39.4% (inactive)
same,tube area decrease,[5],-13.6% (inactive)
same,GLP1 secretion stimulation,[6],3.4% (inactive)
same,inhibition of viability,[7],31.8% (inactive)
same,viability decrease (inhibition),[8],5% (inactive)
same,viability decrease (inhibition),[9],1.8% (inactive)
same,remaining activity,[10],110% (inactive)
same,fold change,[11]; [17],1.02 (inactive) and 0.934 (inactive) and 0.944 (inactive)
same,fold change,[11]; [18],0.854 and 0.782 and 0.951
same,cell count,[11]; [19],9930 and 7850 and 8420
same,cell count,[11]; [20],9700 and 8400 and 8930
same,z-score,[12]; [21],1.07 (inactive) and 0.83 (inactive)
same,z-score,[12]; [22],-0.15 and -1.19
same,z-score,[13],0.105 (inactive) and -0.07 (inactive) and 0.255 (inactive)
O=C(O)Cn1c(C(=O)Nc2nc(-c3ccccc3Cl)cs2)cc2ccccc21,nuclear beta-catenin stimulation,[2]; at 10 µM,0.7% (inactive)
same,nuclear beta-catenin stimulation,"[2]; stimulation, at 2 µM",-0.5%
same,insulin secretion stimulation,[3],0.05% (inactive)
same,viability decrease,[4],104% (active)
same,tube area decrease,[5],47.9% (active)
same,GLP1 secretion stimulation,[6],5.4% (inactive)
same,inhibition of viability,[7],72.1% (active)
same,viability decrease (inhibition),[8],102% (active)
same,viability decrease (inhibition),[9],60.6% (active)
same,remaining activity,[10],99.8% (inactive)
same,fold change,[11]; [17],0.989 (inactive)
same,fold change,[11]; [18],1.35
same,cell count,[11]; [19],8300
same,cell count,[11]; [20],8400
same,z-score,[13],1.2 (inactive)
Cc1ccc2c(c1)c1c3n2CCNC3CCC1 (configuration not stated),parasite load remaining,[1],192% (inactive)
same,viability,[1],76.9%
same,nuclear beta-catenin stimulation,[2]; at 10 µM,3% (inactive)
same,nuclear beta-catenin stimulation,"[2]; stimulation, at 2 µM",2%
same,insulin secretion stimulation,[3],0.5% (inactive)
same,viability decrease,[4],-63.6% (inactive)
same,tube area decrease,[5],18.5% (inactive)
same,GLP1 secretion stimulation,[6],11.2% (inactive)
same,inhibition of viability,[7],44% (inactive)
same,viability decrease (inhibition),[8],73.4% (active)
same,viability decrease (inhibition),[9],29.4% (inactive)
same,remaining activity,[10],98.7% (inactive)
same,fold change,[11]; [17],0.931 (inactive) and 0.909 (inactive)
same,fold change,[11]; [18],0.816 and 0.659
same,cell count,[11]; [19],8540 and 8100
same,cell count,[11]; [20],9170 and 8920
same,z-score,[12]; [21],0.468 (inactive)
same,z-score,[12]; [22],-0.847
same,z-score,[13],-0.41 (inactive)
FC(F)(F)c1ccccc1-n1ccnc1,nuclear beta-catenin stimulation,[2]; at 10 µM,1.3% (inactive)
same,nuclear beta-catenin stimulation,"[2]; stimulation, at 2 µM",-0.4%
same,insulin secretion stimulation,[3],1.7% (inactive)
same,viability decrease,[4],2% (inactive)
same,tube area decrease,[5],-7.9% (inactive)
same,GLP1 secretion stimulation,[6],-1.9% (inactive)
same,inhibition of viability,[7],2.03% (inactive)
same,viability decrease (inhibition),[8],-83.5% (inactive)
same,viability decrease (inhibition),[9],4.5% (inactive)
same,remaining activity,[10],102% (inactive)
same,fold change,[11]; [17],0.976 (inactive) and 0.948 (inactive) and 0.969 (inactive)
same,fold change,[11]; [18],1.92 and 1.05 and 0.962
same,cell count,[11]; [19],9410 and 5980 and 9120
same,cell count,[11]; [20],9640 and 6310 and 9410
same,z-score,[13],0.425 (inactive) and 1.96 (inactive)
C[C@@H](CN1CC(=O)NC(=O)C1)N1CC(=O)NC(=O)C1,nuclear beta-catenin stimulation,[2]; at 10 µM,9.7% (inactive)
same,nuclear beta-catenin stimulation,"[2]; stimulation, at 2 µM",13.9%
same,insulin secretion stimulation,[3],5.3% (inactive)
same,viability decrease,[4],70.9% (active)
same,tube area decrease,[5],37.9% (inactive)
same,GLP1 secretion stimulation,[6],-2.7% (inactive)
same,inhibition of viability,[7],62% (active)
same,viability decrease (inhibition),[8],53.1% (active)
same,viability decrease (inhibition),[9],47.2% (inactive)
same,remaining activity,[10],106% (inactive)
same,outcome,[15],inactive
same,outcome,[16],inactive
same,fold change,[11]; [17],0.977 (inactive)
same,fold change,[11]; [18],1.07
same,cell count,[11]; [19],8720
same,cell count,[11]; [20],8920
same,z-score,[13],0.075 (inactive)

# From PubChem BioAssay
